Reference: PubChem BioAssay
The source made the active and inactive calls.

assay: optical density shifts of acrAB sulA E. coli – strain DRC41, OD650, 48 h, E. coli filamentation inducer project, primary screen (AID 1152); conditions: higher = more signal, called active from +8 up or from −8 down;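 also: E. coli MC1000 strain DRC41 lacking acrAB efflux pump and sulA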

z-score, inactive:
C[N+](C)(C)CCCC[C@@H]1NC(=O)[C@@H]2C[C@H](C(=O)O)[C@H](c3cccc(OCCO)c3)N2C1=O 1.03, COCCOC(=O)N1C(=O)[C@@]2(c3cc(C#CCC(C(=O)OC)C(=O)OC)ccc31)[C@H](c1ccc(OCCO)cc1)N1[C@H](c3ccccc3)[C@H](c3ccccc3)OC(=O)[C@H]1[C@@H]2C(N)=O -0.361, Cc1cc(C)c(C(O)C2C=CC3C(=O)N(c4ccccc4)C(=O)C3N2Nc2ccc([N+](=O)[O-])cc2)c(C)c1 (stereo not given) -0.613, O=C(CS)NCCCCCNC(=O)[C@@H]1C[C@@H]2C(=O)N3CCC[C@H]3C(=O)N2[C@@H]1c1ccc(O)cc1 -0.391, C[C@@H]1ON(c2ccccc2)[C@H](c2ccccc2)[C@H]1C(=O)N1C(=O)OC[C@H]1Cc1ccccc1 0.848, [N-]=[N+]=Nc1ccccc1[C@@H]1OC(c2ccc(OCCCO)cc2)=N[C@]1(CCS(=O)(=O)c1ccccc1)C(=O)NCc1ccccc1 0.871, COc1ccc([Si](C)(C)[C@@H]2[C@@H](CC(=O)N(CCO)Cc3ccccc3)O[C@]3(C(=O)N(Cc4ccc(N5CCOC5=O)cc4)c4ccccc43)[C@H]2C)cc1 -1.02, COc1ccccc1CN1C(=O)c2ccccc2[C@@H](C(=O)NCC(C)C)[C@@H]1c1ccc(CO)cc1 1.08, COC(=O)[C@@]1(Cc2ccc(F)cc2)[C@@H]2[C@@H](CC(=O)[C@H]2CC(=O)C(=O)N2CCCC2)CN1C(=O)c1ccccc1 -1.75, CC1CC/C=C\[C@H]2OC34C=CCN(c5ccc(Cl)cc5)C(=O)[C@H]3N(C(CO)C(C)C)C(=O)[C@]4(C)C2C(=O)O1 (stereo not given in full) -0.397, C=CCC(OC(C)=O)[C@@H]1[C@@H](N(Cc2cccc3ccccc23)C(=O)Cc2ccc(F)cc2)c2cc(OCCCO)ccc2N1C(=O)Cc1ccc(OC)cc1 (stereo not given in full) 1.44, COC(=O)[C@]1(Cc2ccccc2CN=[N+]=[N-])N=C(c2ccc(OCCCO)cc2)O[C@@H]1c1ccccc1 -0.453, CCCc1cc2c(n1Cc1ccc(OC)cc1)C(C)C1CN(C(=O)c3ccccc3)C(C)(C(=O)OC)C21 (stereo not given) -2.02, CN(C)C(=O)[C@@]1(CCC(=O)OC(C)(C)C)N=C(c2ccc(OCCCO)cc2)O[C@H]1c1ccccc1N=[N+]=[N-] 0.0366, CCN(CC)c1ccc(N2CC=CC34O[C@@H]5/C=C\CCCOC(=O)C5[C@H]3C(=O)N(CCCCCO)[C@@H]4C2=O)cc1 (stereo not given in full) -1.06, COC(=O)[C@@]1(Cc2ccc(F)cc2)[C@H]2c3cc(C(=O)N(C)C)n(CCSCCO)c3C[C@H]2CN1C(=O)c1ccccc1 -0.683, C=CCNC(=O)[C@@H]1[C@H]2C(=O)O[C@H](c3ccccc3)[C@H](c3ccccc3)N2[C@H](c2ccc(O)cc2)[C@@]12C(=O)Nc1ccc(C#CCCO)cc12 1.79, COC(=O)C(CC#Cc1ccc2c(c1)[C@]1(C(=O)N2)[C@H](c2ccccc2OCCO)N2[C@H](c3ccccc3)[C@H](c3ccccc3)OC(=O)[C@H]2[C@@H]1C(=O)Nc1nc2ccccc2s1)C(=O)OC -1.2, COC(=O)[C@@]1(Cc2ccc(OC)cc2)[C@H]2c3cc(C(=O)N4CCCC4)n(CCc4ccc(O)c(OC)c4)c3C[C@H]2CN1C(=O)c1ccccc1 -1.82, CCOC(=O)C[C@H]1[C@H](OC(=O)c2ccccc2-c2ccccc2)[C@@H](NC(=O)c2ccccc2)c2cc(OCCCO)ccc2N1C(=O)Cc1ccc(OC)cc1 -0.81, C=C(/C(=C/C[C@@H](OC(=O)c1ccncc1)c1ccccc1OCCO)c1cnc2ccccc2c1)C(C)C -0.592, COCCOC(=O)N1C(=O)[C@@]2(c3cc(C#CCC(C(=O)OC)C(=O)OC)ccc31)[C@H](C(=O)N1CCCCCCC1)[C@H]1C(=O)O[C@H](c3ccccc3)[C@H](c3ccccc3)N1[C@@H]2c1ccc(O)cc1 0.683, NC(=O)NCC#Cc1ccc2c(c1)[C@]1(C(=O)N2)[C@H](c2ccc(OCCO)cc2)N2[C@H](c3ccccc3)[C@H](c3ccccc3)OC(=O)[C@H]2[C@@H]1C(=O)N1CCCCCCC1 -1.89, C=C(CCCC)/C(=C/C[C@H](OC(=O)c1ccncc1)c1ccc(CO)o1)c1cc(C(=O)OC)ccc1OC -0.432, O=C1N(CCS(=O)(=O)c2ccccc2)Cc2ccccc2C[C@@]12COC(c1ccc(OCCCO)cc1)=N2 -2.34, C[N+](C)(C)CCCCNC(=O)[C@H]1C[C@H]2C(=O)NCC(=O)N2[C@H]1c1ccc(O)cc1 0.77, CC(C)N1C(=O)c2ccccc2[C@](C)(C(=O)O)[C@@H]1c1ccc(CO)cc1 -0.308, C[N+](C)(C)CCCCCCNC(=O)[C@@H]1C[C@@H]2C(=O)NCC(=O)N2[C@@H]1c1ccc(O)cc1 0.109, COCCCNC(=O)[C@@]1(Cc2ccccc2CN=[N+]=[N-])N=C(c2ccc(OCCCO)cc2)O[C@H]1c1ccccc1N=[N+]=[N-] 2.51, COC(=O)[C@@]1(Cc2ccc(OC)cc2)[C@H]2c3cc(C(=O)N(C)C)n(CCF)c3C[C@H]2CN1C(=O)c1ccccc1 -0.55, C=CCNC(=O)[C@H]1[C@@H]2C(=O)O[C@@H](c3ccccc3)[C@@H](c3ccccc3)N2[C@@H](c2ccc(OCCO)cc2)[C@]12C(=O)N(C(=O)OCCOC)c1ccc(C#CC3=CCCCC3)cc12 1.1, O=C1C2C=CC(C(O)c3cccc4ccccc34)N(Nc3ccccc3)C2C(=O)N1c1ccccc1 (stereo not given) -0.692, COc1ccc(C#Cc2ccc3c(c2)[C@]2(C(=O)N3)[C@H](C(=O)O)[C@H]3C(=O)O[C@H](c4ccccc4)[C@H](c4ccccc4)N3[C@@H]2c2ccc(OCCO)cc2)cc1 0.962, C=CCOC(=O)[C@H]1[C@@H]2C(=O)O[C@@H](c3ccccc3)[C@@H](c3ccccc3)N2[C@@H](c2ccc(OCCOC(=O)[C@H]3C[C@H]4C(=O)N[C@@H](CCCCN(C)C)C(=O)N4[C@H]3c3ccc(O)cc3)cc2)[C@]12C(=O)Nc1ccccc12 -0.558, COC(=O)[C@@]1(Cc2ccccc2)[C@H]2c3cc(C(=O)N(C)C)n(Cc4ccccn4)c3C[C@H]2CN1C(=O)c1ccccc1 -1.59
